In publication PMC12440807:

Target: Transcription elongation factor SPT6 (UniProt Q7KZ85)
Experiment: cross-link between two proteins; cross-linking mass spectrometry

Listed as a hit, yes:
Transcription elongation factor SPT5, O00267
Transcription elongation factor SPT4, P63272
DNA-directed RNA polymerase II subunit RPB7, P62487
